# Bioassay records deposited in PubChem BioAssay by National Center for Advancing Translational Sciences (NCATS).
# Vaccinia mCherry = qHTS for Stage-Specific Inhibitors of Vaccinia Orthopoxvirus: mCherry Reporter Primary qHTS. Vaccinia virus mCherry reporter infection, fluorescence. Potency, µM (series often up to 36.5 µM), for inactives: at the top dose activity change, negative = inhibition, actives largely listed as inhibitors. hit rate 0.63% among 310,000. AID 720579, 2013; calls by dose curve; tested in A549 cells; note: potency is the fitted concentration of half-maximal effect; nearly all actives have a fitted effect of over 35% in size
# HCV inhibitor = qHTS Assay for Inhibitors of Hepatitis C Virus (HCV) | hit rate 3.4% among 340,000 | Potency, µM (titrated, usually from 41.8 µM), without a hit: at the highest dose activity change, negative = inhibition, usual class: inhibitors | Huh7.5.1 HCVcc-Cre infection, luciferase reporter, 44 h; active = well fitted inhibition curve with a large enough effect; inconclusive = small, poorly fitted or top-dose-only effect, or another doubt; inactive = no such curve, though single readings can be large or run the other way; note: potency is the fitted concentration of half-maximal effect
#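 Antiviral activity was scored by luciferase reporter output from cells infected with HCVcc-Cre (~0.5 moi) in presence of compound, 44 h infection period, cells seeded 1,000/well 4 h prior.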
# HCMV inh = qHTS Assay for inhibitors of the human cytomegalovirus (HCMV); hit rate 4.5% among 410,000; HFF cells, HCMV-luciferase reporter, 72 h; stronger effect = lower value; activity change, negative = inhibition, % at 57.5 µM; in the data active = activity change below about -60%; inconclusive = no clear call, values can overlap the other calls; inactive = above about -39%
#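 Steps: HFFs plated, 16 h 37C; compounds added; HCMV-luciferase added to MOI 1 PFU/cell; 72 h 37C; OneGlo reagent, 5 min room temperature; luminescence read, normalized to controls.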
# FMDV antiviral = High Throughput Screening for Foot and Mouth Disease Virus Antivirals. FMDV antiviral cell-based qHTS. Potency, µM (series often up to 57.9 µM), for inactives: at the top dose activity change, negative = inhibition, hits mostly inhibitors. hit rate 1.2% among 410,000. AID 1159524, 2015; calls by dose curve; tested in HEK293T cells; note: read-out not given here; potency is the fitted concentration of half-maximal effect; nearly all actives have a fitted effect of over 45% in size
# VACV Venus inh = qHTS for Stage-Specific Inhibitors of Vaccinia Orthopoxvirus: Venus Reporter Primary qHTS. Vaccinia virus Venus reporter expression, fluorescence. Potency, µM (doses to about 36.5 µM), without a hit: at the highest dose activity change, negative = inhibition, actives largely listed as inhibitors. hit rate 0.46% among 330,000. AID 720580, 2013; calls by dose curve; tested in A549 cells; note: potency is the fitted concentration of half-maximal effect; nearly all actives have a fitted effect of over 30% in size
# * marks the source's active call; other numbers are inactive results; i = inactive; u = inconclusive; x = no result given; [ ] = dose if it differs, or a comment. This is a sample that favours compounds with a hit; in the whole collection about 7.3% have one here. % is set by controls: 0 for no effect and ±100 for the full control effect.
SMILES,Vaccinia mCherry,HCV inhibitor,HCMV inh,FMDV antiviral,VACV Venus inh
COc1ccc(Br)cc1C(=O)Nc1cccc(-c2nnc(-c3ccco3)o2)c1,i,u,u,x,-1.9%
COc1ccc(O)c(CN2CCCC(C(=O)c3ccccc3SC)C2)c1 (stereo unspecified),i,11.2µM*,14.8,u,-5.3%
C[C@H](NC(=O)c1ccccc1)C(=O)Nc1nc(-c2ccccn2)cs1,-2.3%,u,-1.3,u,-3.6%
Cc1cccc(NS(=O)(=O)c2ccc3[nH]c4c(c3c2)CCCCCC4)c1,-19.2%[7.34 µM],x,-103.3*,27.0%,-15.5%[7.34 µM]
CCC(=O)Nc1sc2c(c1C#N)CCC2,-12.3%,-21.5%,5.1,7.1%,-1.8%
O=C(Nc1nc(-c2cc(Cl)sc2Cl)cs1)c1ccccc1,x,11.2µM*,9.6,-14.5%,x
CC1(Cc2ccc(C(F)(F)F)o2)C(=O)Nc2cc(-c3ccc(F)cc3F)ccc21 (stereo unspecified),i,x,-99.7*,u,-2.0%
COc1cc(OC)c(OC)cc1CN1CCOc2ccc(CN3C[C@@H](C)O[C@@H](C)C3)cc2C1,-14.9%,x,x,-19.3%,0.5%
CCC1CN(CCNC(=O)c2ccc3c(c2)OCO3)Cc2cc(OC)ccc2O1 (stereo unspecified),-13.7%,x,x,46.6%,-6.3%
Cc1cnc(C)c(-c2ccc(O)c(CN3CCN(C=O)CC3)c2)n1,-9.7%,x,x,-11.4%,-4.7%
Cn1c(Br)nc2c1c(=O)n(Cc1ccccc1)c(=O)n2C,-10.2%,6.8%,54.0,0.0%,3.0%
Cc1nc(SCC(=O)NCc2ccccc2)c2c(=O)n(C)c(=O)n(C)c2n1,5.2%,3.7%,-19.7,31.6µM*,2.9%
Cc1ccc(NC(=O)N(C2CCCCC2)C(C)c2cccnc2)cc1C (stereo unspecified),i,6.4%,-68.5*,-4.1%,-11.0%
Cc1cccc(C)c1NC(=O)C(Cl)=C(Cl)Cl,u,-26.1%,-89.0*,1.3%,-21.3%
COCCn1c(C)c(C)c2c(NCCc3ccccc3)ncnc21,x,u,-98.7*,u,x
COC(=O)c1cc2c(c3c4ccccc4n(S(=O)(=O)c4ccc(C)cc4)c13)C(=O)N(CC(C)C)C2,x,x,73.0,x,x
O=S(=O)(c1cnc2ccccc2c1)N1CCN(c2nc(-c3cccs3)nc3ccccc23)CC1,i,x,x,x,-5.6%
Cc1cccc(NC(=S)NCC(c2cccnc2)N(C)C)c1 (stereo unspecified),i,7.1%,-70.9*,-20.2%,-11.4%
Cc1nc(-c2ccccc2)sc1CCNC(=O)C(=O)Nc1ccc2c(c1)OCO2,i,x,21.5,-23.6%,-13.0%
Cc1cccc(C)c1-n1nnnc1C(c1cccs1)N1CCC(n2c(=O)[nH]c3ccccc32)CC1 (stereo unspecified),9.7%,x,-76.8*,u,-16.8%
CCCCn1nnnc1C(c1cc2ccccc2o1)N1CCN(c2cc(C)nc3ccccc23)CC1 (stereo unspecified),-19.3%,x,-103.1*,-17.5%,-11.6%
O=C(CN1C(=O)CCC1=O)Nc1nc(-c2ccccn2)cs1,-0.3%,u,-61.9*,-5.4%,-18.5%
COc1cc(CN(C(=O)c2cccc(C)c2)c2ccccn2)cc(OC)c1OC,u,x,-10.2,-24.2%,u
O=C(CCCOc1ccc(Cl)cc1Cl)Nc1ccncc1,-9.8%,u,-60.7*,x,-27.7%
CCOc1ccc(NS(=O)(=O)c2ccc3[nH]c4c(c3c2)CCCCC4)cc1,-4.1%,x,-103.0*,-0.3%,-21.2%
SMILES,Vaccinia mCherry,HCV inhibitor,HCMV inh,FMDV antiviral,VACV Venus inh
O=C(COc1ccccc1C(=O)Nc1ccccc1)Nc1ccccc1Br,-5.0%,x,x,x,-8.8%
Cc1ccc(SCC(=O)Nc2cccc(-c3nnc(-c4ccco4)o3)c2)cc1,x,-28.4%,-98.6*,-4.9%,u
c1ccc2c(c1)-c1nc3ccccc3cc1C2N1CCCCC1 (stereo unspecified),-3.9%,x,-101.8*,-20.7%,-0.3%
CC(=O)C[n+]1cccc2cc(Cl)ccc21,-13.4%,x,x,x,9.8%
N#Cc1ccccc1Oc1ccc(S(=O)(=O)N2CCCCC2)cn1,-7.9%,-7.3%,9.9,-2.1%,-8.8%
COc1cc2c(cc1OC)C(COc1ccccc1OC)N(C(=O)COc1ccc(Cl)cc1)CC2 (stereo unspecified),-17.5%,x,-10.8,u,-12.8%
Cc1c(C)n(Cc2ccccc2)c2ncnc(NN)c12,x,11.2µM*,-73.4*,u,x
C/C=C(\C)C(=O)NCCN1C2=NC[C@H](Cc3ccccc3)N2C[C@@H]1Cc1ccc(OC)cc1,-32.2%,11.6%,10.4,-11.3%,-12.8%
CSc1nc(C(=O)NCc2nc(-c3cccc(NC(=O)c4ccccn4)c3)oc2C)cs1,-12.7%,x,x,13.8%,-2.3%
Cn1c(SCC(=O)N/N=C/c2ccc([N+](=O)[O-])s2)nnc1-c1ccccc1,28.2µM*,11.2µM*,-90.9*,u,u
COc1ccc(-n2nc3c(N4CCCC(C(=O)NCc5ccccc5C)C4)nnc(C)c3c2C)cc1 (stereo unspecified),u,x,-99.2*,-25.9%,u
Cc1ccc(C(=O)NCCN2CCC(n3c(=O)[nH]c4ccccc43)CC2)cc1C,-10.9%,x,18.3,-46.3%,-4.0%
O=C(COC(=O)c1ccc2c(c1)C(=O)N(c1cccc3ncccc13)C2=O)c1ccc(Cl)cc1,i,0.6%,-89.0*,u,-16.8%
CCN(CC)CCCNC(=O)c1cc(Cl)c(NC(=O)C2=C(C)OCCS2)cc1OC,-3.1%,11.2µM*,-33.8,-4.6%,-22.9%
Cc1cccc(-c2noc(-c3ccc(NCc4ccccc4)c([N+](=O)[O-])c3)n2)c1,-3.5%,x,10.5,5.2%,-1.1%
COc1ccccc1N(C)S(=O)(=O)c1ccc(C(=O)OC(C)C(=O)NCc2ccc3c(c2)OCO3)cc1 (stereo unspecified),i,11.2µM*,-24.8,u,-10.8%
O=C1c2ccccc2/C(=C\c2ccc3[nH]ccc3c2)N1c1ccccc1,u,u,-66.5*,24.3%,-29.7%
CCC(Sc1nc2cc(OC)c(OC)cc2c(=O)n1Cc1ccc(Cl)cc1)C(=O)NCCOC (stereo unspecified),-14.3%,x,-8.2,-11.4%,-15.7%
COc1ccccc1CNC(=O)CN1N=C(c2ccccc2)CCC1=O,-13.8%,x,-3.7,0.0%,-6.7%
COc1ccccc1OCC(=O)NNC(=O)Nc1ccc(Cl)cc1,-18.5%,-24.9%,-63.8*,-11.9%,-25.7%
Cc1ccc(NS(=O)(=O)c2ccc3[nH]c4c(c3c2)CCCCCC4)cc1Cl,-15.6%,x,-83.2*,0.0%,-18.7%
Nc1nc(-c2ccccn2)nc(N)c1Cc1ccc(Cl)cc1Cl,u,3.55µM*,-93.3*,6.2%,-17.0%
Cc1ccc(-c2nc(C(=O)NCCCN3CCOCC3)cc3c2[nH]c2ccccc23)cc1,-13.4%,11.2µM*,-36.3,-25.8%,-20.5%
CCc1ccc(/C=N/NC(=O)c2cc(C3CC3)nc3ccccc23)s1,u,8.91µM*,-28.4,-13.7%,u
CCN1CCN(CCNC(=O)c2cc(Cl)c(NC(=O)C3=C(C)OCCS3)cc2OC)CC1,x,u,u,-17.2%,x
COc1ccccc1CNC(=O)C1CCCN(c2nnc(C)c3c(C)n(-c4ccccc4)nc23)C1 (stereo unspecified),u,x,-10.6,-11.6%,u
Cc1ccc(NC(=O)NNC(=O)COc2ccc(Cl)cc2)cc1,x,10.8%,7.2,-3.6%,x
CCOC(=O)C1C(=O)C(=O)N(Cc2ccccc2)C1C(=O)OCC (stereo unspecified),-13.0%,9.5%,-29.8,0.5%,14.2%
